# Reference: PubChem BioAssay (Tox21)
# The source made the active and inactive calls. Calls come from the whole dose curve.
# Experiment: G protein-coupled receptor (GPCR) small molecule agonists, calcium flux assay: HEK293 wild type cell line counter screen (AID 1920065)
# Conditions: HEK293 WT calcium flux, fluorescence, agonist mode; series mostly up to 57.6 µM; activation: at the top concentration
# Excerpt: U.S. Tox21 Program National Center for Advancing Translational Sciences [NCATS] Division of Preclinical Innovation [DPI] U.S. Environmental Protection Agency [EPA] National Institutes of Environmental Health Sciences [NIEHS] National Toxicology Program [NTP] U.S. Food and Drug Administration [FDA] Assay overview: The increased intracellular calcium release that occurred upon G protein-coupled receptor (GPCR) activation led to the frequent use of calcium flux assays to detect GPCR activation. For the purpose of studying and screening compounds that may activate GPCR, receptor-overexpressing models were typically generated using Hek293 wild-type (WT) cells. In order to eliminate the compounds that may have induced calcium release for non-specific activation, a counter-assay utilizing calcium flux on Hek293 WT cells was performed. The data were formulated in order to serve as a control for any calcium flux detection utilizing Hek293 cells with either GPCR overexpression or gene modification. The procurement of Hek293 WT cells from ATCC. Fluorescence intensity can be utilized to determine the activation of the compound in a calcium flux assay. As a counter control, this cell line was utilized to screen the Tox21 10K compound library.
# Assay Protocol Summary: Hek293 cells were dispensed at 1500cells/4uL/well in 1536-well black wall/clear bottom plates using a multidrop dispenser. After the assay plates were incubated at a 37 C/5% CO2 incubator for 18 hours, 4 uL of Calcium Dye Solution was added to each well. The plates were incubated at 37 C for 1 hour. For agonist mode, 23 nL of compounds dissolved in DMSO, positive control (ATP) or DMSO only was transferred to the assay plate by a pin tool station. The fluorescence intensity in the plates was measured using FDSS 7000EX kinetic plate reader with a filter set of Ex/Em=480/540 for 3 min at 1 sec intervals. Each test compound was measured at 15 concentrations and in triplicates.
# % is set by controls: 0 for no effect and ±100 for the full control effect.
SMILES,activation,Potency
CC(=O)c1sc(C)nc1C,0.79% (inactive),–
COc1ccccc1C=O,0.192% (inactive),–
COc1cc(C(=O)N2CCCCCCC2)cc(OC)c1OC,-0.247% [at 26.5 µM] (inactive),–
CCN[C@H]1CN(CCCOC)S(=O)(=O)c2sc(S(N)(=O)=O)cc21,1.62% [at 26.5 µM] (inactive),–
COc1ccc(-c2coc3cc(O)cc(O)c3c2=O)cc1,–,inactive
CC(=O)C1(C)CC2=C(CCCC2(C)C)CC1C (stereo not given),–,inactive
NCCNCCO,-0.507% (inactive),–
C1CCSC1,2.46% (inactive),–
CCOc1ccccc1C(N)=O,–,inactive
O=C(O)CN(CCN(CC(=O)O)CC(=O)O)CCN(CC(=O)O)CC(=O)O,1.29% [at 11.8 µM] (inactive),–
COC(=O)N[C@H](C(=O)N[C@@H](Cc1ccccc1)[C@@H](O)CN(Cc1ccc(-c2ccccn2)cc1)NC(=O)[C@@H](NC(=O)OC)C(C)(C)C)C(C)(C)C,-0.687% [at 26.5 µM] (inactive),–
[Cl][Dy]([Cl])[Cl],0.0469% (inactive),–
CC1COc2ccccc2N1 (stereo not given),0.431% (inactive),–
CC(C)CNCC(C)C,-0.622% (inactive),–
C=C(C)C(=O)OCCCCCCCCCCCCC,3.07% (inactive),–
Cc1ccc(S(N)(=O)=O)cc1,–,inactive
O=C1OCCO1,1.31% (inactive),–
c1ccc(CNc2ncnc3c2ncn3C2CCCCO2)cc1 (stereo not given),-0.659% (inactive),–
CCCCCCCCS,-0.279% (inactive),–
CCCCCCCCN(C)C,-0.0547% (inactive),–

SMILES,activation,Potency
C=CC(C)(CCC=C(C)C)OC(=O)CC (stereo not given),-0.119% (inactive),–
O=C(O)/C=C/C(=O)O,–,inactive
C=CCOCC(CO)(COCC=C)COCC=C,-0.78% [at 26.5 µM] (inactive),–
N#CCC(=O)O,–,inactive
CCOC(=O)c1c(C)n(C)c2ccc(O)cc12,-0.672% [at 26.5 µM] (inactive),–
C1=COCCC1,-0.623% (inactive),–
CC(=O)Oc1ccccc1C(=O)Nc1ncc([N+](=O)[O-])s1,3.11% (inactive),–
CC(=O)O[C@@H]1CC2C3CCc4cc(OC(=O)c5ccccc5)ccc4C3CCC2(C)[C@H]1OC(C)=O (stereo not given in full),-0.0959% [at 26.5 µM] (inactive),–
O=c1[nH]c(=O)c2ccccc2o1,-0.981% [at 26.5 µM] (inactive),–
COC(OC)OC,1.23% (inactive),–
COC(=O)Nc1nc2ccc(Sc3ccccc3)cc2[nH]1,–,inactive
CC(O)CCCCn1c(=O)c2c(ncn2C)n(C)c1=O (stereo not given),0.0798% [at 26.5 µM] (inactive),–
NC/C=C/C(=O)O,0.29% [at 26.5 µM] (inactive),–
CC(C)OC=O,–,inactive
Cc1ccc(CO)cc1,0.0159% (inactive),–
CC(=O)NCCO,-0.0834% (inactive),–
CO[C@H]1C=CO[C@@]2(C)Oc3c(C)c(O)c4c(O)c(c(/C=N/N5CCN(C)CC5)c(O)c4c3C2=O)NC(=O)/C(C)=C\C=C[C@H](C)[C@H](O)[C@@H](C)[C@@H](O)[C@@H](C)[C@H](OC(C)=O)[C@@H]1C,–,inactive
CNCCO,-0.776% (inactive),–
CCSC(=O)N(CC)CC,-0.789% (inactive),–
CN(C)c1cccc(O)c1,–,inactive
